Source: PubChem BioAssay
The list is not random: actives were taken first. Their share in the collection is about 19%.
HT1080-NT tox: kills 2HG-producing HT-1080-NT fibrosarcoma cells; HT-1080-NT fibrosarcoma viability, CellTiter-Glo ATP luminescence, 48 h; Potency, µM (doses to about 46.1 µM), without a hit: at the top dose activity, negative = less viability, usual class: cytotoxic; actives 1.6% (n = 360,000); AID 686970;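 note: NT is the 2HG producing partner of a matched IDH1 knockdown line; potency is the fitted concentration of half-maximal effect; 0% = DMSO-treated cells and -100% = media-only wells without cells; nearly all actives have a fitted effect of over 55% in size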
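HT-1080-NT; 750 cells/well; 5% FBS RPMI; 48 h compound, 37 degrees C; CellTiter-Glo luminescence; curve fitting and curve-class assignment.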
TDP1 cell CPT: growth inhibition of DT40 Tdp1-/-;hTDP1 cells with camptothecin (screen for TDP1 inhibitors). chicken DT40 Tdp1-/-;hTDP1 cells + 20 nM CPT, ATP luminescence, 48 h. Potency, µM (titrated, usually from 46.2 µM), without a hit: at the highest dose activity change, negative = growth inhibition, actives largely listed as inhibitors. actives 12% (n = 420,000). AID 686979; note: potency is the fitted concentration of half-maximal effect; nearly all actives have a fitted effect of over 55% in size
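Chicken DT40 Tdp1-/- cells complemented with human TDP1, 400 cells/well, exposed to compounds plus 20 nM camptothecin for at least 48 h at 37 C; viability read as ATP content by CellTiter-Glo luminescence.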
HT1080 IDH1KD tx: toxicity to HT-1080 IDH1 knockdown cells (counter line); HT-1080 IDH1 knockdown viability, ATP luminescence, 48 h; Potency, µM (highest dose often 46.1 µM), for the others: at the highest dose activity, negative = toxicity, usual class: cytotoxic; actives 2% (n = 360,000); AID 686971;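 note: potency is the fitted concentration of half-maximal effect; 0% = DMSO wells and -100% = cell-free medium wells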
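HT-1080-IDH1KD cells (IDH1 knocked down), 750/well in RPMI with 5% FBS, treated with compound 48 h at 37 degrees C. Viability by CellTiter-Glo luminescence, normalised to DMSO and no-cell wells; concentration-response curves classed.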
IL-1B inflam inh: blocks inflammasome-driven IL-1 beta release; THP-1 LPS/ATP IL-1B secretion, AlphaLISA, 16 h; stronger effect = lower value; activity change, % at 57.5 µM; actives 4.7% (n = 360,000); in the data active = activity change below about -50%; inconclusive = mostly about -30% to -49%
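THP-1 cells pretreated 1 hr with compounds (up to 57.5 uM final), then stimulated with LPS (250 ng/mL final) plus ATP (1.25 mM final); secreted IL-1B measured by AlphaLISA after 16 hr, decreased signal indicating inhibition.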
DT40 TDP1 no CPT: qHTS for Inhibitors of human tyrosyl-DNA phosphodiesterase 1 (TDP1): qHTS in cells in absence of CPT. Potency, µM (top dose mostly 46.2 µM), without a hit: top-dose activity change, negative = growth inhibition, actives largely listed as inhibitors. DT40 Tdp1-/- hTDP1 cells, no CPT, ATP luminescence, 48 h. actives 15% (n = 420,000). AID 686978, 2013; note: potency is the fitted concentration of half-maximal effect; nearly all actives have a fitted effect of over 55% in size
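Camptothecin absent (DMSO only). Human TDP1-complemented DT40 knockout cells, 400 cells/well, 37 °C for minimum 48 hr; ATP measured via CellTiter-Glo, 30 min dark incubation, luminescence.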
Active calls of the source: *; [ ] = another dose, or the depositor's remark. Unless noted, calls come from the whole dose curve; as a rule, active = well fitted curve in the direction sought with a large enough effect; inconclusive = small, poorly fitted or top-dose-only effect, or another doubt; inactive = no such curve, though single readings can be large; an effect the other way counts as inactive or inconclusive. Unless noted, % is set by controls: 0 for no effect and ±100 for the full control effect.

Cc1cccc(C)c1NC(=O)C(c1ccccc1F)n1c(=O)c(-c2ccco2)nc2ccccc21 (configuration not stated) was read as HT1080-NT tox -10%, TDP1 cell CPT inconclusive, HT1080 IDH1KD tx 1%, IL-1B inflam inh -11 and DT40 TDP1 no CPT 21µM*.
`COc1ccc(NC(=O)c2cc(C3CCCCN3C(=O)c3cc(C(C)(C)C)nn3C)on2)c(C)c1` (configuration not stated) gave HT1080-NT tox 10%, TDP1 cell CPT inconclusive, HT1080 IDH1KD tx 7%, IL-1B inflam inh 52 and DT40 TDP1 no CPT 21µM*.
`CCc1c(C#N)c(SCCC(=O)Nc2cccc(OC)c2)nc2c1C(=O)CC(C)(C)C2` gave HT1080-NT tox -4%, TDP1 cell CPT inconclusive, HT1080 IDH1KD tx -11%, IL-1B inflam inh 0 and DT40 TDP1 no CPT 16µM*.
For COC(=O)CC1Oc2ccccc2N(Cc2ccccc2)C1=O (configuration not stated) the results were HT1080-NT tox 6%, TDP1 cell CPT 7%, HT1080 IDH1KD tx 1%, IL-1B inflam inh 12 and DT40 TDP1 no CPT -15%.
Screening COc1ccc(NC(C)C(=O)Nc2cc(C(F)(F)F)ccc2N2CCOCC2)c(OC)c1 (configuration not stated) returned HT1080-NT tox -20%, TDP1 cell CPT inconclusive, HT1080 IDH1KD tx -20%, IL-1B inflam inh -24 and DT40 TDP1 no CPT 23µM*.
Screening COc1ccc(Cl)cc1NC(=O)Cn1c(=O)n(Cc2cccs2)c(=O)c2cccnc21 returned TDP1 cell CPT inconclusive and DT40 TDP1 no CPT 18µM*.
Screening Cc1ccc(NC(=O)CN2C(=O)NC3(CCCCC3C)C2=O)cc1S(=O)(=O)N1CCOCC1 (configuration not stated) returned HT1080-NT tox 0%, TDP1 cell CPT inconclusive, HT1080 IDH1KD tx -2%, IL-1B inflam inh -7 and DT40 TDP1 no CPT 23µM*.
Screening Nc1ccc2c(c1)C(=O)c1cc([N+](=O)[O-])ccc1-2 returned HT1080-NT tox 0%, TDP1 cell CPT 14%, HT1080 IDH1KD tx -3%, IL-1B inflam inh inconclusive and DT40 TDP1 no CPT -18%.
Screening COC(=O)COc1cccc(NS(=O)(=O)c2cccc([N+](=O)[O-])c2)c1 returned HT1080-NT tox 0%, TDP1 cell CPT 1%, HT1080 IDH1KD tx 4%, IL-1B inflam inh -194* and DT40 TDP1 no CPT 3%.
For COc1ccc(CCn2c(C(C)C)nc3c(c(=O)c4ccccc4n3C)c2=O)cc1 the results were HT1080-NT tox -7%, TDP1 cell CPT 16µM*, HT1080 IDH1KD tx inconclusive, IL-1B inflam inh -3 and DT40 TDP1 no CPT 12µM*.
For CN(Cc1ccccc1NS(=O)(=O)c1ccc2ccccc2c1)C1CCCCC1 the results were HT1080-NT tox -21%, TDP1 cell CPT inconclusive, HT1080 IDH1KD tx -21%, IL-1B inflam inh 12 and DT40 TDP1 no CPT 21µM*.
`CCN(CC)C(=O)c1oc2ccc(S(=O)(=O)N3CC(C)CC(C)C3)cc2c1C` (configuration not stated) gave HT1080-NT tox inconclusive, TDP1 cell CPT 4.1µM*, HT1080 IDH1KD tx inconclusive, IL-1B inflam inh -7 and DT40 TDP1 no CPT 9.2µM*.
For CCc1nn(CC(=O)NCCc2ccc(OC)cc2OC)c(=O)c2cc3sccc3n12 the results were TDP1 cell CPT -5% and DT40 TDP1 no CPT -18%.
`O=C(C1CCN(S(=O)(=O)c2cccc3cccnc23)CC1)N1CCN(c2ccccc2)CC1` gave HT1080-NT tox -3%, TDP1 cell CPT -29%, HT1080 IDH1KD tx 1%, IL-1B inflam inh 12 and DT40 TDP1 no CPT -26%.
`O=C(COc1ncnc2c1cnn2-c1ccccc1)Nc1ccc(S(=O)(=O)N2CCCCC2)cc1` gave HT1080-NT tox -18%, TDP1 cell CPT 16µM*, HT1080 IDH1KD tx -17%, IL-1B inflam inh 0 and DT40 TDP1 no CPT inconclusive.
Screening O=C(NCc1ccccn1)C(=O)NCC1OCCN1S(=O)(=O)c1ccc(Cl)cc1 (configuration not stated) returned HT1080-NT tox -10%, TDP1 cell CPT 10%, HT1080 IDH1KD tx -15%, IL-1B inflam inh 0 and DT40 TDP1 no CPT -11%.
Screening CC(=O)N[C@@H](CC(=O)N[C@@H](CCC(=O)O)C(=O)O)C(=O)O returned TDP1 cell CPT -8% and DT40 TDP1 no CPT -7%.
CN(C)c1ccc(CNS(=O)(=O)c2ccc(-c3cc(C(F)(F)F)on3)s2)cc1 was read as TDP1 cell CPT -5% and DT40 TDP1 no CPT 7%.
Cc1nnc(NCc2ccc(Cl)cc2)c2c1nnn2Cc1ccc(F)cc1 was read as TDP1 cell CPT 6% and DT40 TDP1 no CPT -8%.
CCCCc1c(-c2ccccc2OC)ncn1CCc1ccccc1OC was read as HT1080-NT tox 18µM*, TDP1 cell CPT 12µM*, HT1080 IDH1KD tx 13µM*, IL-1B inflam inh -100* and DT40 TDP1 no CPT 8.2µM*.
Screening Cc1ccc(S(=O)(=O)N2CCCC(C(=O)N3CCN(c4ccccc4)CC3)C2)cc1 (configuration not stated) returned HT1080-NT tox 13%, TDP1 cell CPT 18µM*, HT1080 IDH1KD tx 10%, IL-1B inflam inh 0 and DT40 TDP1 no CPT 18µM*.
COc1ccc(-n2c(=O)c3c4c(sc3n(Cc3ccc(F)cc3)c2=O)CN(C(C)=O)CC4)c(OC)c1 was read as TDP1 cell CPT 21µM* and DT40 TDP1 no CPT 13µM*.
`COc1ccc(Cl)cc1NC(=O)C(C)n1c(=O)cc(C(F)(F)F)c2c(C)nn(C)c21` (configuration not stated) gave TDP1 cell CPT -19% and DT40 TDP1 no CPT -25%.
Screening CCc1ccccc1OCCCN1CCCC1 returned HT1080-NT tox -14%, TDP1 cell CPT 1%, HT1080 IDH1KD tx -9%, IL-1B inflam inh 16 and DT40 TDP1 no CPT -4%.
`COc1ccc(-n2c(CN3CCN(c4ccccn4)CC3)nc3ccc([N+](=O)[O-])cc3c2=O)c(OC)c1` gave HT1080-NT tox -1%, TDP1 cell CPT inconclusive, HT1080 IDH1KD tx 0%, IL-1B inflam inh -23 and DT40 TDP1 no CPT 21µM*.
`COc1ccccc1C(=O)NNC(=O)C1CCN(C(=O)OC(C)(C)C)CC1` gave HT1080-NT tox 3%, TDP1 cell CPT 0%, HT1080 IDH1KD tx -6%, IL-1B inflam inh 28 and DT40 TDP1 no CPT 20%.
Screening CC(C)c1ccccc1-n1c(-c2cccnc2)n[nH]c1=S returned HT1080-NT tox 0%, TDP1 cell CPT -16%, HT1080 IDH1KD tx -7%, IL-1B inflam inh 26 and DT40 TDP1 no CPT -19%.
For COc1ccc(CCN(C(=O)c2ccco2)C(C(=O)NC2CCCC2)c2ccncc2)cc1OC (configuration not stated) the results were HT1080-NT tox -2%, TDP1 cell CPT -14%, HT1080 IDH1KD tx -2%, IL-1B inflam inh -15 and DT40 TDP1 no CPT -18%.
